The list is not random: actives were taken first. Their share in the collection is about 3.6%.
GALC G270D act: A Novel Cell-Based Assay to Identify Small Molecules for B -Galactocerebrosidase; 145M-Twi-hGALC-G270D cells (Twitcher mouse brain line with human GALC G270D), HMU-beta-Gal fluorescence, 48 h; Potency, µM (titrated, usually from 57.5 µM), actives largely listed as activators; 0.1% of 45,000 active; also: potency is read from the fitted curve at half-maximal effect; 0% is about no effect; nearly all actives have a fitted effect of over 65% in size
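Mutant human GALC (G270D), stably expressed in a Twitcher mouse brain cell line lacking endogenous GALC, is measured in live-treated cells via 6-hexadecanoylamino-4-methylumbelliferyl-β-galactoside hydrolysis (0.1 mM final, pH 5.2) with fluorescent detection.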
NTMT1 inhibitor: Primary qHTS for Inhibitors of N-terminal methyltransferase 1 (NTMT1): MTaseGlo Assay. 2.5% of 59,000 active. Potency, µM (series often up to 114 µM), for the others: at the highest dose activity change, negative = inhibition, usual class: inhibitors. AID 1645870, 2021. N-terminal Xaa-Pro-Lys N-methyltransferase 1 (Homo sapiens), Q9BV86. NTMT1 MTase-Glo SAH luminescence, purified enzyme;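 also: potency is read from the fitted curve at half-maximal effect; plate controls were DMSO vehicle for no effect and no enzyme for full effect; nearly all actives have a fitted effect of over 65% in size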
PTAP-TSG101 blk: qHTS Validation Assay for Inhibitors of HIV-1 Budding by Blocking the Interaction of PTAP/TSG101: Sytravon Library Screen. AID 1347069, 2019. 44,000 tested, under 10 active. Potency, µM (top dose mostly 115 µM), usual class: inhibitors. Tumor susceptibility gene 101 protein (Homo sapiens), Q99816. Fluorescence polarization, FITC-PTAP peptide/Tsg101, 20 min; also: potency is read from the fitted curve at half-maximal effect; 0% is about no effect
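Fluorescence polarization binding of Tsg101 binding domain (10 uM final) to FITC-labeled PTAP-motif peptide (50 nM final) in HEPES pH 7.5/NaCl/Tween 20/EDTA/TCEP buffer; 20 min at r.t. Actives by curve class, <25 µM, efficacy <60% inhibition.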
DRV1 agonist: qHTS for Agonists of Human Resolvin D1 Receptor DRV1 | AID 1346428, 2018 | CHO-K1 GPR32 beta-arrestin PathHunter luminescence, 90 min; zero percent set by DMSO-only wells | activation, % at 76.9 µM | 2.5% of 48,000 active;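 active = activation of at least 60% and not above a set upper limit, about 1 call in 100 departs from these limits; inconclusive = activation of 40% to 60%, or above that upper limit; inactive = activation under 40%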; also: 0% is about no effect
Target sequence (O75388 whole entry, looked up): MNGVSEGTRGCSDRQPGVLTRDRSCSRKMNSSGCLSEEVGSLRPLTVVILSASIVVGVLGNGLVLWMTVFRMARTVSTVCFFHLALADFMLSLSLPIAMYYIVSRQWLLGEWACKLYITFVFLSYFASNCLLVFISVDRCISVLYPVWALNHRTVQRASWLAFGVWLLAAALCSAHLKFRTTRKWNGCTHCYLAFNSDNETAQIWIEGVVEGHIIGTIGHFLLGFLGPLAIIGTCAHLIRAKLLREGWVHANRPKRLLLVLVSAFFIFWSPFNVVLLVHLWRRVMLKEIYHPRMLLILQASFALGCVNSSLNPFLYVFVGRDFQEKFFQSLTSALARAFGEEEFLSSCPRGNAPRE
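Beta-arrestin recruitment read-out: luminescence from complemented beta-Gal in CHO-K1 GPR32 PathHunter cells, measured 1 h after detection reagent at ambient temperature following 90 min compound exposure at 37 °C; DMSO served as basal (EC0) control.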
B2AR arrestin ag: qHTS assay of beta-arrestin-biased ligands of beta2-adrenergic receptor: NCGC Sytravon Library Screen | 44,000 tested, under 10 active | AID 1347077, 2019 | Beta-2 adrenergic receptor (Homo sapiens), P07550 | Potency, µM (series often up to 46.1 µM), actives largely listed as activators | HTLA Tango cells, beta-arrestin recruitment, luciferase luminescence, 18 h;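 also: potency is read from the fitted curve at half-maximal effect; 0% = DMSO and full agonism = EC100 isoproterenol or metaproterenol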
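Tango cells expressing recombinant beta2-AR and beta-arrestin were treated with compounds (up to 46 microM titration) in DMEM with 1% FBS for 18 hr at 37 degrees C. Beta-arrestin recruitment drove tTA-dependent luciferase, read by luminescence; curves were fitted and classed.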
GALK inhibitor: qHTS Assay for Inhibitors of Human Galactokinase (GALK): NCGC Sytravon Library Screen. P51570. recombinant GALK, Kinase-Glo ATP luminescence, 1 h. Potency, µM (series often up to 57.5 µM), for the others: at the highest dose activity, negative = inhibition, most hits filed as inhibitors. 44,000 tested, under 10 active. AID 1347072, 2019;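 also: plate controls were full GALK reaction for no effect and reaction lacking GALK for full effect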
Target sequence (P51570 whole entry, looked up): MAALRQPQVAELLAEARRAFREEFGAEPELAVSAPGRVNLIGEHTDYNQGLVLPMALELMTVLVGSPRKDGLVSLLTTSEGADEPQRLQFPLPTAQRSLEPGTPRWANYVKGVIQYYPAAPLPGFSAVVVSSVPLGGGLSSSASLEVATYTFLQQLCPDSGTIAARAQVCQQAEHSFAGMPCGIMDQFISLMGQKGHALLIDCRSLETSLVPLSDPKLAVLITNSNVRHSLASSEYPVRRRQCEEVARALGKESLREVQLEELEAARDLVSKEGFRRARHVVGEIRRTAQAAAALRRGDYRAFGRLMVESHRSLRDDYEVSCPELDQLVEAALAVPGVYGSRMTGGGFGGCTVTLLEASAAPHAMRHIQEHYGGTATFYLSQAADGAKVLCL
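Human GALK (5 nM) was incubated with 35 uM ATP and 100 uM galactose in 20 mM HEPES pH 8.0 with MgCl2, NaCl, DTT and BSA for 1 h at room temperature. Remaining ATP was measured by Kinase-Glo Plus luminescence.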
* = called active by the depositor; i = inactive; ? = inconclusive; . = not tested or not shown; ! = repeats disagree; [ ] = another dose, or the depositor's remark. Unless noted, calls follow the shape of the dose curve; as a rule, active = well fitted curve in the direction sought with a large enough effect; inconclusive = small, poorly fitted or top-dose-only effect, or another doubt; inactive = no such curve, though single readings can be large; an effect the other way counts as inactive or inconclusive.

SMILES	GALC G270D act	NTMT1 inhibitor	PTAP-TSG101 blk	DRV1 agonist	B2AR arrestin ag	GALK inhibitor
COc1ccc(C(=O)OC2C3C=COC(OC4OC(CO)C(O)C(O)C4O)C3C3(CO)OC23)cc1OC (stereo not drawn)	.	3%[29.8 µM]	.	.	.	.
Cc1ccc(-c2c(C)n3c4c(=O)n(C)c(=O)n(C)c4nc3n2CCCO)cc1	i	?	i	60*	i	4%
COc1ccccc1N1CCN(S(=O)(=O)c2ccc(-c3ccno3)cc2OC)CC1	i	89µM*	i	-7	i	-2%
CCOC(=O)c1ccc(NS(=O)(=O)c2ccc(Br)s2)cc1	i	?	i	66*	i	2%
Cc1ccc(C(C)C)cc2c(C)ccc1-2	i	24%[57.5 µM]	.	-4	.	.
COc1cccc(Cn2c(=O)cc(C)c3c(C)nn(C)c32)c1	i	?	i	79*	i	0%
O=c1ccc2ccc(O)c(O)c2o1	.	-19%[57.5 µM]	.	12	.	.
COc1ccc(OC)c(NC(=O)Cn2c(=O)n(Cc3ccco3)c(=O)c3cc(OC)c(OC)cc32)c1	i	-1%	i	20	i	-7%
CC1(C)CCCC2(C)C1C(O)C=C(CO)C2(O)C(=O)O (stereo not drawn)	.	1%[57.5 µM]	.	.	.	.
CCOC(=O)c1cnc2ccc(C)cc2c1NCCc1ccc(OC)c(OC)c1	i	-15%	i	0	i	2%
Cc1ccccc1Nc1c(-c2c[nH]c3ccccc23)nc2cccc(C)n12	i	3%	i	63*	i	2%
Cn1ccc2c(OCC(=O)NCc3ccccc3Cl)cccc2c1=O	i	15%	i	86*	i	-7%
Cc1ccc(-c2ccc(=O)n(CC(=O)N(C3CCCCC3)C3CC3)n2)cc1	.	2%	.	.	.	.
Cc1cccc(N2CCN(C(=O)c3c(C)oc4ncnc(N5CCCCC5)c34)CC2)c1C	i	-5%	i	85*	i	2%
COc1ccc(-c2cc3ccc(O)c(CN4CCCC(C)C4)c3oc2=O)cc1OC (stereo not drawn)	22µM*	20%	i	0	i	0%
COc1ccc(CNc2ccc(S(=O)(=O)Nc3nccs3)cc2)cc1O	.	4%	.	.	.	.
COc1cc(-c2cn(C3CCc4c(F)cccc4N(CC(F)(F)F)C3=O)nn2)ccc1-n1cnc(C)c1 (stereo not drawn)	.	7%[57.5 µM]	.	.	.	.
Cc1nc2cccnc2n1C1CCN(S(C)(=O)=O)CC1	.	.	i	16	i	-1%
CN(C)c1ccc2nc3ccc(=[N+](C)C)cc-3sc2c1	i	32µM*	.	-37	.	.
Cc1ccnc(NCc2ccc(O)c3ncccc23)c1	.	-4%	.	.	.	.
C[C@]1(C(=O)Nc2ccc(F)nc2)CCCN1c1nc(Nc2cc(C3CC3)[nH]n2)c2cccn2n1	.	13%	.	.	.	.
CCOc1ccc(NS(=O)(=O)c2ccc3[nH]c4c(c3c2)CCCC4)cc1	i	?	i	49	i	5%
COc1c2c(cc3c1-c1c(cc4c(c1OC)OCO4)CC(C)C(C)C3)OCO2 (stereo not drawn)	.	20%[29.8 µM]	.	.	.	.
COCCNC(=O)c1ccc2c(c1)N(Cc1ccc(C(F)(F)F)cc1)C(=O)c1ccccc1S2	i	-3%	i	17	i	-1%
CC1CCN(S(=O)(=O)c2nnc(NC(=O)c3cccc(Br)c3)s2)CC1	i	34%	i	73*	i	3%
SMILES	GALC G270D act	NTMT1 inhibitor	PTAP-TSG101 blk	DRV1 agonist	B2AR arrestin ag	GALK inhibitor
CCOc1ccc(NS(=O)(=O)c2ccc3[nH]c4c(c3c2)CCCCC4)cc1	i	-12%	i	66*	i	1%
Cc1cc2c(s1)c1cnn(Cc3ccc(C)c(F)c3)c(=O)c1n2C	.	79µM*	.	.	.	.
CCCN(CCC)CC(O)Cn1cc(/C=C/C(=O)c2ccc(Br)cc2)c2ccccc21 (stereo not drawn)	?	-28%	i	7	i	6%
CC(C)N(CCCNC(=O)Nc1ccc(C(C)(C)C)cc1)C[C@H]1O[C@@H](n2cc(Br)c3c(N)ncnc32)[C@H](O)[C@@H]1O	.	8.9µM*	.	.	.	.
C[C@H](Cc1ccc(O)c(O)c1)[C@@H](C)Cc1ccc(O)c(O)c1	.	7.9µM*	.	30	.	.
CN(C)c1ccc(C(=C2C=CC(=[N+](C)C)C=C2)c2ccccc2)cc1	i	22µM*	.	95*	.	.
O=C1[C@H](O[C@@H]2O[C@H](CO)[C@@H](O)[C@H](O)[C@H]2O)Oc2ccccc2N1O	.	10%[29.8 µM]	.	.	.	.
O=C(Nc1c(Cl)cccc1Cl)c1cc(-c2cccc(O)c2)on1	.	.	i	105*	i	-2%
CCOc1ccc(CNCc2c(C(=O)O)n(Cc3ccc(C)cc3)c3cc(C)ccc23)cc1	i	16%	i	64*	i	?
CC(=O)N[C@H]1[C@H](O[C@H]2CC[C@@]3(C)C(CC[C@]4(C)C3CC=C3C5CC(C)(C)CC[C@]5(C(=O)O)[C@H](O[C@@H]5O[C@H](CO)[C@@H](O)[C@H](O)[C@H]5O)C[C@]34C)C2(C)C)O[C@H](CO[C@@H]2OC[C@H](O)[C@H](O)[C@H]2O[C@@H]2OC[C@@H](O)[C@H](O)[C@H]2O)[C@@H](O)[C@@H]1O (stereo partly drawn)	.	-6%[12.6 µM]	.	.	.	.
CCN(CC)CCOc1ccc(C(O)(Cc2ccc(Cl)cc2)c2ccc(C)cc2)cc1 (stereo not drawn)	i	-29%[57.5 µM]	.	63*	.	.
O=S(=O)(Nc1cccc(Cl)c1)c1ccc2[nH]c3c(c2c1)CCCCCC3	i	-5%	i	62*	i	-4%
CCC(=O)Nc1ccc2nc(SCCOc3cccc(C)c3)sc2c1	i	-2%	i	86*	i	-1%
Cc1nc(Nc2ccc(Cl)cc2)cc(-c2ccccc2)n1	i	8%	i	67*	i	0%
COCCCNC(=O)Cn1c(=O)n(Cc2ccc(C(=O)NCc3ccc(C)cc3)cc2)c(=O)c2ccccc21	i	79µM*	i	98*	i	1%

Screening results from PubChem BioAssay.
